# Assay outcomes deposited in PubChem BioAssay by National Center for Advancing Translational Sciences (NCATS).
# GLP1R inv ag: GLP-1 receptor (human) inverse agonism. P43220. HEK293 GLP-1R CRE-luciferase, luminescence, 24 h; GLP-1R form is constitutively active. Potency, µM (highest dose often 38.3 µM), for the others: at the highest dose activity change, negative = inhibition, usual class: inhibitors. 1.6% of 410,000 active. AID 624417; also: % is scaled to controls: 0 for no effect and ±100 for the full control effect; nearly all actives have a fitted effect of over 55% in size
# Target sequence (P43220 whole entry, looked up): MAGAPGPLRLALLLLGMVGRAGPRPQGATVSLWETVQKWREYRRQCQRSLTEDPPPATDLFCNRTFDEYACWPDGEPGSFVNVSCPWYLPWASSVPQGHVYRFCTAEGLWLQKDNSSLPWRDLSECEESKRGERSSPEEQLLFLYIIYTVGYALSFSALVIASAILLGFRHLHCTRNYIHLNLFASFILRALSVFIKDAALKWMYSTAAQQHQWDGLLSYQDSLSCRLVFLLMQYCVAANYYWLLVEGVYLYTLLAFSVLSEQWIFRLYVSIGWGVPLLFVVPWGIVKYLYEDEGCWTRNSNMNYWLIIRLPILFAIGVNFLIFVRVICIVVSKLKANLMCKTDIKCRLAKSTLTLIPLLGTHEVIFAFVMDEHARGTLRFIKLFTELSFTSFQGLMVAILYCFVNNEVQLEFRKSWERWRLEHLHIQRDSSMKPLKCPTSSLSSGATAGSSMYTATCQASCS
#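 Readout was luciferase luminescence, measured 12 min after detection reagent at room temperature. Beforehand, GLP-1R reporter HEK293 cells had sat 12 h, then received compounds for 24 hr at 37 deg C.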
# a7 integrin act: activators of alpha7 integrin expression for muscular dystrophy; alpha7betagal myoblasts, beta-gal FDG fluorescence, 48 h; Potency, µM (titrated, usually from 38.3 µM), inactives show at the highest dose activation, usual class: activators; 0.064% of 350,000 active; AID 624291;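 also: 100% = response of the positive control SU9516; nearly all actives have a fitted effect of over 60% in size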
#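 alpha7betagal+/- myoblasts (passage 13, 250/well) treated 48 h at 37C with compounds at 1:260 dilution of DMSO stock. Lysed, then beta-galactosidase activity read as FDG fluorescence (ex 480/em 540) after 30 min, with pre-read for autofluorescence.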
# BRCA1 expr act: increases BRCA1 expression; MCF7-BRCA1-FFLuc reporter, luminescence, 48 h; response scale: scaled: vehicle 0%, 10 µM genistein 100%; Potency, µM (highest dose often 46.1 µM), inactives show at the top dose activation, usual class: activators; 1.1% of 380,000 active; also: nearly all actives have a fitted effect of over 80% in size
#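 MCF7-BRCA1-FFLuc cells, 2000/well in phenol-red-free MEM, attached 2 h then treated 48 h at 37 C. Luciferase luminescence read 15 min after reagent; normalized to genistein maximum activation (10microM) and DMSO, concentration-response fitted.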
# GLP1R cytotox: cytotoxicity in counter-screen for GLP-1R inverse agonists; HEK293 cAMP-luciferase reporter cells, luminescence, 24 h; Potency, µM (top dose mostly 38.3 µM), without a hit: at the top dose activity change, negative = inhibition, most hits filed as inhibitors; 0.13% of 410,000 active; AID 624418;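 also: loss of luciferase light is scored as toxicity; % is scaled to controls: 0 for no effect and ±100 for the full control effect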
#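 Step one: seed cells (200 cells/uL, DMEM with 10% Nu serum, 1% pen-strep). Step two: 12-hour incubation at 37 deg C. Step three: pin 23 nL compound, incubate 24 hr. Step four: add luciferase reagent, read luminescence 12 min later.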
# GLP-1R agonist: activates the human GLP-1 receptor. HEK293 GLP-1R CRE-luciferase, luminescence, 4-6 h; cells express a hypersensitive GLP-1R form. Potency, µM (titrated, usually from 45.6 µM), for inactives: at the top dose activation, usual class: activators. 0.007% of 380,000 active; also: % of control where 0% means no effect
# * marks the source's active call; other numbers are inactive results; ? = inconclusive; . = not tested or not shown. Hits are enriched below; roughly 2.7% of the tested compounds scored in any of these assays. Calls follow the shape of the dose curve; as a rule, active = well fitted curve in the direction sought with a large enough effect; inconclusive = small, poorly fitted or top-dose-only effect, or another doubt; inactive = no such curve, though single readings can be large; an effect the other way counts as inactive or inconclusive. Potency is read from the fitted curve at half-maximal effect.
SMILES,GLP1R inv ag,a7 integrin act,BRCA1 expr act,GLP1R cytotox,GLP-1R agonist
CCN(c1ccccc1)S(=O)(=O)c1nnc(NC(=O)c2ccccc2)s1,-17%,.,.,-2%,.
CC1(c2ccccc2)NC(=O)N(CC(=O)Nc2ccc(Cl)c(S(=O)(=O)N3CCCCC3)c2)C1=O (configuration not stated),?,-25%,-72%,-5%,1%
Cc1ccc(C(=O)CSc2nnc(-c3ccco3)n2Cc2ccccc2)cc1,?,0%,70%,-16%,8%
COc1ccccc1-[n+]1c(C)cc(/C=C2\Sc3ccccc3N2C)cc1C,2.5µM*,-28%,-39%,-11%,-6%
CC(C)n1c(NCc2cc(Cl)ccc2O)nc2ccccc21,10µM*,-4%,-32%,13%,16%
CCN1C(=O)[C@H]2[C@@H](c3ccc(C(F)(F)F)cc3)N[C@]3(CCCN(Cc4ccc(Cl)cc4)C3=O)[C@H]2C1=O,10µM*,-1%,-17%,5%,-5%
Cc1c(C(=O)N(Cc2ccccc2)Cc2cccs2)cnn1-c1ccc(Cl)cc1,5.6µM*,17%,-4%,?,15%
CCOc1ccccc1NCc1nnc2n1CCCCC2,8%,.,13%,-7%,9%
Nc1ccc2c(c1)C=C/C2=C\c1ccccc1,.,.,4µM*,.,.
CC(N=c1ccccn1C(=O)Nc1ccc(F)cc1)c1ccco1 (configuration not stated),1%,-11%,25%,-6%,1%
CCC(C(=O)NCCc1ccccc1)n1nc(C)c2sc3ccccc3c2c1=O (configuration not stated),?,.,.,-4%,.
CCOC(=O)c1c(NC(C)=O)c2c3c(sc2n1Cc1nc(-c2ccccc2C)oc1C)CCCC3,13%,.,.,-31%,.
O.O=C([O-])CC([S-])C(=O)[O-].[Au+].[Na+].[Na+] (configuration not stated),.,.,.,.,-7%
CC1CCCCN1C(=O)CSc1nc2ccccc2nc1Cc1ccc(Cl)cc1 (configuration not stated),5µM*,.,.,1%,.
CCc1ccc(Nc2n[n+](-c3ccccc3)c(-c3c(Cl)cccc3Cl)s2)cc1,?,-43%,-77%,7.9µM*,1%
CCCCn1c(=NC(=O)C(C)(C)Oc2ccc(Cl)cc2)c(C(=O)OCC)cc2c(=O)n3ccccc3nc21,13%,.,.,6%,.
COc1ccc(Nc2c3c(nc4ccccc24)CCC3)cc1,1.8µM*,-20%,-75%,7.9µM*,4%
CCCCCCN(C(=O)CCCN1C(=O)NC(c2ccc(-c3ccccc3)cc2)C(C(=O)OCc2ccccc2)=C1C)C(C)C(=O)NCCCC (configuration not stated),11µM*,-15%,-48%,-10%,9%
Cc1nnc2c3ccccc3nc(N3CCN(c4ccccc4)CC3)n12,7%,.,.,2%,.
COc1ccc(CCNc2ncnc3c2c(-c2ccccc2)cn3-c2cccc(Cl)c2)cc1OC,10µM*,.,.,-7%,.
Cc1ccc(Cn2c(C)c3cnn(CC(=O)N4CCN(c5ccc(F)cc5)CC4)c(=O)c3c2C)cc1,?,.,.,0%,.
Cc1cc(C)c2nc(N3CCCC(C(=O)NCCCN4CCOCC4)C3)sc2c1 (configuration not stated),?,-19%,71%,-1%,12%
O=C(NC1CCCCCCC1)c1ccc(F)cc1,?,0%,2.8µM*,-2%,16%
O=C(NC(=S)Nc1ccc2c(c1)OCCO2)c1cccc(Br)c1,?,-13%,4µM*,?,15%
NC(=O)CSc1ncc(-c2ccc([N+](=O)[O-])cc2)[nH]1,15%,16%,50%,-5%,12%
SMILES,GLP1R inv ag,a7 integrin act,BRCA1 expr act,GLP1R cytotox,GLP-1R agonist
O=C(c1ccc2nc(N3CCOCC3)sc2c1)N1CCCC1,14%,-29%,0%,-26%,7%
COc1cccc(CN(C)CC(O)COc2cc(Cl)ccc2Cl)c1 (configuration not stated),10µM*,1%,-9%,-4%,0%
COc1ccc(-c2noc(Cn3c(=O)c4ccccc4n(CC(=O)Nc4cccc(OC)c4)c3=O)n2)cc1,-5%,.,.,-8%,.
Cc1ccc(C2CC2/C(=N/O)c2ccc(F)cc2)cc1 (configuration not stated),10µM*,9%,-23%,-2%,20%
CC(C)(C)c1ccc(C(=O)NC2(C(F)(F)F)C(=O)Nc3c2c(=O)[nH]c(=O)n3-c2ccccc2)cc1 (configuration not stated),-9%,.,.,1%,.
O=C(CC1CCCC1)Nc1ccc(Cl)c(S(=O)(=O)N2CCOCC2)c1,8.9µM*,-36%,-68%,-1%,-5%
CN(C)S(=O)(=O)c1ccc(NC(=O)Cc2ccc(S(=O)(=O)N3CCOCC3)s2)cc1,7%,11%,-17%,15%,8%
CC(C)(O)C#Cc1ccc(C(=O)NC2CCCCC2)s1,?,-12%,11µM*,-16%,5%
COc1cc(-c2nc(-c3cccc(Cl)c3)c(-c3ccccc3)[nH]2)cc(OC)c1OC,3.5µM*,.,.,?,.
COc1c(C(CC(C)C)OC(C)=O)ccc2c1C(=O)OCc1cc(C)cc(O)c1O2 (configuration not stated),10µM*,-10%,-39%,-3%,4%
O=C(c1cc2cc(Br)ccc2o1)N1CCCCC1,?,14%,4.5µM*,2%,22%
Cc1ccc(N(Cc2cc3ccccc3[nH]c2=O)C(=O)c2cccc(Cl)c2)cc1,-6%,.,.,4%,.
CCOc1ccc(NC(=O)Nc2cc3c(cc2N2CCCCC2)n(C)c(=O)n3C)cc1,-24%,.,-45%,3%,1%
O=c1cc(-c2ccccc2F)oc2ccccc12,-8%,-2%,13µM*,-15%,?
CCN(CCn1cccn1)C(=O)c1cc(COc2ccccc2SC)on1,-13%,16%,11µM*,3%,-13%
COC(=O)c1cc2c([nH]c1=O)CC(c1ccccc1)CC2=O (configuration not stated),.,.,-4%,.,.
CCc1ccc(C(c2ccccc2)c2c[nH]c3ccc(C)cc23)s1 (configuration not stated),?,.,.,-1%,.
O=C(NCCn1cc(SCc2ccc(F)cc2)c2ccccc21)c1c(F)cccc1F,?,3%,-29%,-4%,-2%
CC(=O)Nc1ccc(C(=O)COC(=O)c2cccs2)c(F)c1,0%,12%,14µM*,-22%,0%
COc1ccccc1OCc1nc2ccccc2n1C,-3%,5%,?,13%,13%
CN(C)c1ccc(/C=C/c2nc3ccccc3s2)cc1Cl,.,.,32%,.,.
Cc1ccc(/C=C2\CCC(C3CCCC3)C2=O)cc1 (configuration not stated),11%,0%,13µM*,-1%,-15%
COc1cccc2cc(-c3nc4ccccc4[nH]3)c(=O)oc12,22%,?,3.2µM*,87%,10%
CCOc1ccc(S(=O)(=O)Nc2ccc(Cl)cn2)c(C)c1C,11µM*,?,-18%,2%,-14%
CCOc1ccc(N(CC(=O)NC2CC3CCC2C3)S(=O)(=O)c2ccccc2)cc1 (configuration not stated),18%,-35%,-12%,-4%,1%
Cc1oc2ncn(CC(C)C)c(=O)c2c1C(=O)N(CCN(C)C)Cc1ccccc1,-15%,.,0%,-10%,.
O=C(NCc1ccccc1)c1ccc(CN2CCC(Cc3ccccc3)CC2)cc1,10µM*,-41%,-20%,-13%,7%
